Assay outcomes as filed in PubChem.
This is a sample that favours compounds with a hit; in the whole collection about 4.3% have one here.
CF NFkB inh: blocks PAF-induced NF-kB reporter in cystic fibrosis cells | 0.86% of 360,000 active | KKLEB NF-kB-GFP reporter, GFP fluorescence overnight | inhibition, % at 5 µM | AID 588850;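 active means at least 50% inhibition at 5 µM, scaled per plate between neutral and stimulator controls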;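 further: PAF is a Pseudomonas aeruginosa culture filtrate used as stimulus; plate controls were PAF-stimulated DMSO wells for no effect and unstimulated DMSO wells for full effect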
Peg3 prom inh: inhibitors of Peg3 promoter | 1.7% of 360,000 active | HeLa PEG-Prom luciferase reporter, luminescence, overnight | inhibition, % at 20 µM;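 active means inhibition of at least 50% at 20 µM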
CHOP inh: inhibitors of CHOP induction in ER stress response | CHO-K1 CHOP-promoter luciferase, tunicamycin-induced, 15-18 h | inhibition, % at 10 µM | 3.8% of 220,000 active | AID 2732;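 active means compounds that reduced the stress-induced luciferase reporter signal by more than about 70% of percent inhibition, limit read from the data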;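 further: 0% = tunicamycin plus vehicle and 100% = wells without tunicamycin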
TRPM1 prom inh: MITF TRPM1 promoter inhibition in SK-MEL-5 cells; SK-MEL-5 TRPM1 promoter luciferase, 24 h; inhibition, % at 12.5 µM; 0.83% of 330,000 active; AID 488899;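 active means mean inhibition across replicates of 60% or more, whatever share of single replicates reaches that level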
KKLEB cytotox: CF airway cell cytotoxicity counter-screen; KKLEB CF airway cells viability, ATPlite luminescence, overnight; hits give low values; cells stimulated with P. aeruginosa culture filtrate; activity change (cytotoxicity), % at 5 µM; 0.36% of 360,000 active; AID 602141;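 active means corrected activity change at or below -50% at 5 µM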
HIF-2a block: blocks HIF-2a reporter activity; 786-0 RCC cells HIF-2a reporter, luciferase luminescence, overnight; inhibition, % at 18.8 µM; 0.72% of 360,000 active; AID 624352;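 active means inhibition of the luminescence signal of 40% or more relative to plate controls, in a single-dose primary screen at 18.75 µM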
CHOP confirm: confirmation of CHOP induction inhibitors. 45% of 2,100 active. inhibition, % at 10 µM. shares compounds with CHOP inh. CHO-CHOP promoter luciferase reporter, tunicamycin-induced, luminescence;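 active means mean of three repeat readings of reporter signal inhibition above a set limit, cut at about 70% in these data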;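 further: 0% = tunicamycin plus vehicle and 100% = wells lacking tunicamycin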
An asterisk follows results filed as active; . = no result shown.

SMILES	CF NFkB inh	Peg3 prom inh	CHOP inh	TRPM1 prom inh	KKLEB cytotox	HIF-2a block	CHOP confirm
COc1ccc(-c2nn(-c3ccccc3)cc2/C=N/N2C(=O)CSC2=S)cc1	19	57*	112*	104*	-21	43*	77*
CC(C)(C)OC(=O)N1CCC(NC(=O)c2nc[nH]c2C(=O)NC2CCN(C(=O)OC(C)(C)C)CC2)CC1	-5	15	.	2	10	13	.
CCCCCCC1CC(=CN(C)C)C(=O)O1 (stereo not given)	17	8	.	.	-17	16	.
FC(F)(F)c1ccccc1NC(=S)N/N=C1\CC2CC=CC12 (stereo not given)	-16	10	-24	-9	-10	9	.
COCCNc1ncnc2c1ncn2[C@H]1CN(Cc2ccco2)C[C@@H](CO)O1	-26	-6	.	.	10	3	.
O=C(N/N=C/c1ccsc1)c1cc(-c2cccs2)nc2ccccc12	18	17	25	10	-20	12	.
CCCCNc1c(-c2ccc(OC)c(SC(C)CC)c2)nc2ccc(Cl)cn12 (stereo not given)	-4	6	.	1	-1	-37	.
CCOC(=O)C1(Cc2ccc(OC)cc2)CCN(C(=O)C2=CCCC2)CC1	1	-8	102*	-3	1	-39	14
Cc1ccc(NC(=O)CSC2=C(C#N)C(c3ccco3)C3=C(CC(C)(C)CC3=O)N2)cc1 (stereo not given)	18	14	100*	5	-7	26	44
Cc1cc(C)c(S(=O)(=O)NCCn2ccc3ccccc32)c(C)c1	4	-7	107*	.	2	1	24
O=S1(=O)N[C@H](Cc2ccccc2)COc2cccc(N3CCC[C@@H]3CO)c21	.	.	.	.	.	12	.
CCn1nc(C)c(CN2CCCC(CNS(=O)(=O)c3ccc(OC)cc3)C2)c1C (stereo not given)	-23	-2	.	1	6	11	.
CC(C(=O)NCCSCc1cccc(Cl)c1)N(c1ccccc1)S(C)(=O)=O (stereo not given)	1	17	.	-4	-4	13	.
Cc1cccn2cc(-c3ccc(S(=O)(=O)N4CCCCC4)cc3)nc12	14	-18	33	-15	-14	-51	.
CN(CC(=O)Nc1ccc(Cl)cc1)C(=O)CCC1CCCC1	14	9	.	-3	-1	6	.
N#C/C(=C\c1ccc([N+](=O)[O-])o1)C(=O)Nc1ccc(F)cc1	4	53*	108*	33	4	-33	106*
CCC(C)Sc1nc2c(c(=O)[nH]c(=O)n2C)n1Cc1ccc(Cl)cc1 (stereo not given)	36	35	98*	-17	-17	28	103*
CCOC(=O)CSC1=NC(=O)/C(=C\c2ccc(OC(C)=O)cc2)S1	0	53*	106*	79*	1	19	28
CC(C)NC(=O)CN(Cc1ccc(F)cc1)C(=O)CCC(=O)Nc1ccccn1	15	-3	.	-13	-5	2	.
CCOc1ccc(/C=C2/SC(=S)N(CCC(=O)Nc3ccc(C(=O)O)cc3)C2=O)cc1	14	-19	.	-51	8	-80	.
O=C(CSc1ncnc2[nH]ncc12)Nc1nc(-c2ccc(F)c(F)c2)cs1	6	43	99*	17	12	-38	116*
C=C(C)COc1ccc(-c2n[nH]c(C)c2Oc2ccccc2OC)c(O)c1	-7	46	107*	-5	-21	26	115*
COc1ccc(C(=O)NCC(=O)N/N=C/c2cccc(OC(=O)c3ccco3)c2)cc1OC	-8	7	9	-2	11	12	.
Cc1ccc(OCC(O)Cn2c(=N)n(Cc3ccccc3)c3ccccc32)cc1 (stereo not given)	7	108*	105*	39	-21	-1	50
CCOC(=O)C1=C(N)Oc2c(c(=O)[nH]c3ccccc23)C1c1ccccc1 (stereo not given)	2	8	97*	-3	-5	4	-4
COc1ccccc1-c1cc(C(F)(F)F)nc(S(=O)(=O)CCCC(=O)Nc2cccnc2Cl)n1	72*	111*	108*	77*	-55*	34	121*
O=C1NC[C@H](CCCCN2C[C@H](Cc3ccc(O)cc3)N(CCc3ccccc3)C(=O)C2=O)N(CC2CCCCC2)C1=O	.	.	.	.	.	-7	.
COc1ccc(/C=C/C(=O)NC(=S)NNC(=O)Cc2cccs2)cc1	21	-3	110*	12	-20	-14	45
